Assay outcomes from PubChem.
HT1080-NT tox – qHTS for induction of synthetic lethality in tumor cells producing 2HG: qHTS for the HT-1080-NT fibrosarcoma cell line; AID 686970, 2013; HT-1080-NT fibrosarcoma viability, CellTiter-Glo ATP luminescence, 48 h; Potency, µM (series often up to 46.1 µM), actives largely listed as cytotoxic; hit rate 1.6% among 360,000;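 further: NT is the 2HG producing partner of a matched IDH1 knockdown line; nearly all actives have a fitted effect of over 55% in size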
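Fibrosarcoma NT cells, 750 per well in 5% FBS RPMI, were exposed to compound for 48 hours. Viability: CellTiter-Glo luminescence.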
TDP1 cell CPT – qHTS for Inhibitors of human tyrosyl-DNA phosphodiesterase 1 (TDP1): qHTS in cells in presence of CPT | chicken DT40 Tdp1-/-;hTDP1 cells + 20 nM CPT, ATP luminescence, 48 h | Potency, µM (titrated, usually from 46.2 µM), actives largely listed as inhibitors | hit rate 12% among 420,000 | AID 686979, 2013; further: nearly all actives have a fitted effect of over 55% in size
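Cell growth measured by CellTiter-Glo luminescence after a minimum 48 h, 37 C compound exposure with 20 nM CPT in Tdp1-knockout DT40 cells stably expressing hTDP1, seeded 400/well; qHTS titration format.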
HT1080 IDH1KD tx – qHTS for induction of synthetic lethality in tumor cells producing 2HG: qHTS for the HT-1080-IDH1KD cell line; AID 686971, 2013; hit rate 2% among 360,000; Potency, µM (top dose mostly 46.1 µM), usual class: cytotoxic; HT-1080 IDH1 knockdown viability, ATP luminescence, 48 h
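In this qHTS, HT-1080 cells depleted of IDH1 are exposed for 48 h at 37 °C to compound titrations. Toxicity is scored from CellTiter-Glo luminescence, with DMSO as full viability and medium alone as none.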
KB-3-1 cytotox – qHTS assay for MDR1-selective chemotherapeutics: Primary screen using the parental adenocarcinoma cell KB-3-1 | KB-3-1 viability, CellTiter-Glo ATP luminescence, 72 h | Potency, µM (titrated, usually from 46.1 µM), hits mostly cytotoxic | hit rate 1.4% among 400,000 | AID 1347075, 2019; further: nearly all actives have a fitted effect of over 60% in size
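Cells are dispensed, compounds pinned in, plates held at 37 °C for 72 h, then CellTiter-Glo is added and luminescence read after 10 minutes. Cell line: parental KB-3-1 in phenol-red-free DMEM, 10% FBS.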
TDP1 cell noCPT – qHTS for Inhibitors of human tyrosyl-DNA phosphodiesterase 1 (TDP1): qHTS in cells in absence of CPT | DT40 Tdp1-/- hTDP1 cells, no CPT, ATP luminescence, 48 h | Potency, µM (titrated, usually from 46.2 µM), hits mostly inhibitors | hit rate 15% among 420,000 | AID 686978, 2013; further: nearly all actives have a fitted effect of over 55% in size
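Stably hTDP1-transfected Tdp1-null chicken DT40 cells were treated with library compounds minus camptothecin and grown for at least 48 hr at 37 °C, after which cellular ATP was quantified by luminescence.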
KB-V1 cytotox – qHTS assay for MDR1-selective chemotherapeutics: Primary screen using the drug-selected MDR subline cells KB-V1; KB-V1 MDR cells viability, CellTiter-Glo, 72 h; Potency, µM (top dose mostly 46.1 µM), hits mostly cytotoxic; hit rate 3.4% among 400,000; further: nearly all actives have a fitted effect of over 60% in size
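KB-V1 MDR subline cells in DMEM (phenol-red free, 10% FBS) exposed to compounds in qHTS concentration series for 72 h at 37 degrees C. Viability read by CellTiter-Glo luminescence; concentration-effect curves fitted after normalization and correction.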
Large screens that a line does not name were inactive. Sampled rows, rich in hits. Any-hit rate of the full collection: about 19%. The call rests on the fitted dose curve; in most records, active means well fitted curve in the direction sought with a large enough effect; inconclusive means small, poorly fitted or top-dose-only effect, or another doubt; inactive means no such curve, though single readings can be large; an effect the other way counts as inactive or inconclusive.

CCOC(=O)c1cc2c(ccn2-c2ccc(F)cc2)n1CC(=O)N(CC)CC	TDP1 cell CPT inconclusive, TDP1 cell noCPT 23.1µM
[2H]C(CCOS(N)(=O)=O)c1ccc(C(C)(C)C)cc1 (centres undefined)	TDP1 cell CPT 21µM, TDP1 cell noCPT 21µM
COc1ccc(CNCCCSc2nnnn2C)c(OC)c1	none (no result: HT1080-NT tox, HT1080 IDH1KD tx)
CCN(CC)S(=O)(=O)c1ccc(N2CCCCS2(=O)=O)cc1	none (no result: HT1080-NT tox, HT1080 IDH1KD tx)
CCN(CC)S(=O)(=O)c1ccc2c(c1)N(CC(=O)N1CCN(c3cccc(C)c3C)CC1)C(=O)CO2	TDP1 cell CPT 18µM, TDP1 cell noCPT 15µM (no result: HT1080-NT tox, HT1080 IDH1KD tx)
Cc1cccc(CN2CCC(CNC(=O)Cn3ncc4c([nH]c5ccccc54)c3=O)CC2)c1	none
O=C(CSc1ccccc1)NCc1ccc(F)cc1	none
COC(=O)CCN(C1CCCCC1)S(=O)(=O)c1ccc(S(=O)(=O)N2CCCCC2)cc1	TDP1 cell CPT 29µM, TDP1 cell noCPT 13µM, KB-V1 cytotox inconclusive
COc1ccc(S(=O)(=O)NCc2ccc(C(=O)NCc3ccccc3)cc2)cc1	none (no result: HT1080-NT tox, HT1080 IDH1KD tx)
CC1(C(=O)NCC2CC2)Cc2c(-c3cccc(C(F)(F)F)c3)ccnc2O1 (centres undefined)	HT1080-NT tox inconclusive, TDP1 cell CPT 5.8µM, HT1080 IDH1KD tx 21µM, KB-3-1 cytotox inconclusive, TDP1 cell noCPT 5.8µM, KB-V1 cytotox inconclusive
CCc1cccc(NC(=O)c2c(N3CCCC3=O)c3cc(C)ccc3n2C)c1	KB-3-1 cytotox inconclusive, KB-V1 cytotox 18.4µM (no result: HT1080-NT tox, TDP1 cell CPT, HT1080 IDH1KD tx, TDP1 cell noCPT)
CC1CCCC(C)N1C(=O)CSc1nnc(-c2c[nH]c3ccccc23)o1 (centres undefined)	TDP1 cell CPT inconclusive, TDP1 cell noCPT 16.4µM
CCc1ccc(N2CN(CCc3ccccc3)CNC2=S)cc1	TDP1 cell CPT inconclusive, TDP1 cell noCPT 29.1µM
COc1ccc(-c2ccc(OC)c([C@H]3[C@H]4C=CC[C@@H](C)[C@@H]4C(=O)N3Cc3ccccc3)c2)cc1	TDP1 cell CPT 14.6µM, TDP1 cell noCPT 14.6µM
COc1ccc2cnnc(SCC(=O)Nc3ccc(C(=O)O)cc3)c2c1OC	KB-V1 cytotox inconclusive
Cc1c(C(=O)NCc2ccc3c(c2)OCCO3)sc(=O)n1Cc1cccc(C(F)(F)F)c1	TDP1 cell CPT inconclusive, HT1080 IDH1KD tx inconclusive, KB-3-1 cytotox inconclusive, TDP1 cell noCPT inconclusive, KB-V1 cytotox 7.3µM
Cc1ccc2[nH]c(=O)c(CN(Cc3cccs3)Cc3nnnn3Cc3ccccc3)cc2c1	HT1080-NT tox inconclusive, HT1080 IDH1KD tx inconclusive, TDP1 cell noCPT inconclusive
CC1(C(=O)NS(=O)(=O)c2ccc(C#N)cc2)CCN1C(=O)Cc1ccc(-c2ccccc2)cc1 (centres undefined)	none
CN(C)c1ccc(/C=C/c2ccc3cc(F)ccc3n2)cc1	TDP1 cell CPT inconclusive, TDP1 cell noCPT 10µM (no result: HT1080-NT tox, HT1080 IDH1KD tx)
O=C(NCCCN1CCOCC1)c1cc(-c2ccc(Cl)s2)nc2ccccc12	TDP1 cell CPT inconclusive, TDP1 cell noCPT inconclusive
O=C(Nc1ccc2c(c1)OCCO2)C(C1CC1)n1c(=O)c(-c2ccccc2)nc2ccccc21 (centres undefined)	TDP1 cell noCPT inconclusive
CCC(=O)OC1=C(C(C)=O)N(Cc2ccccc2)S(=O)(=O)c2ccccc21	TDP1 cell CPT 18µM, TDP1 cell noCPT inconclusive (no result: HT1080-NT tox, HT1080 IDH1KD tx)
Cc1nnc2sc(-c3cccc4ccccc34)nn12	KB-3-1 cytotox 7.3µM, KB-V1 cytotox 5.2µM
Cc1cc(C)nc(N=Nc2c(O)n(Cc3ccc(Cl)cc3)c3ccccc23)n1	TDP1 cell CPT inconclusive, KB-3-1 cytotox inconclusive, TDP1 cell noCPT 18.4µM, KB-V1 cytotox inconclusive
C/C(=N\NC(=S)NC(C)C)c1ccc(Cl)c([N+](=O)[O-])c1	TDP1 cell CPT 18µM, TDP1 cell noCPT 18µM
O=C(COC(=O)c1ccccc1SCC(=O)N1CCCC1)Nc1ccccc1	TDP1 cell CPT inconclusive
